Experimental data published in PubChem BioAssay (NCI).
Compounds without any hit were thinned out: in the full panel of roughly 79,000, 15% have a hit. Calls of active or inactive are those of the source. Rule as the data show it: active = growth inhibition above about 70%; inactive = the rest.

What was measured:
[1] = NCI Yeast Anticancer Drug Screen. Data for the rad52 strain (AID 147);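 also: 0% = growth of vehicle-treated control cultures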; conditions: S. cerevisiae rad52 mutant growth inhibition, stronger effect = higher value
In short: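 Screen used a yeast mutant impaired in DNA repair. After compound exposure, growth was measured. Values reflect inhibition compared with vehicle-treated cells.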

[2] = NCI Yeast Anticancer Drug Screen. Data for the wt1 strain (AID 149);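 also: 0% = growth of vehicle-treated wt1 cultures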; conditions: S. cerevisiae wt1 strain (SPY 50644) growth inhibition, stronger effect = higher value
In short: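 Vehicle-normalised growth inhibition; strain wt1; compound exposure.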

[3] = NCI Yeast Anticancer Drug Screen. Data for the rad50EPP+ strain (AID 151);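 also: 0% = growth of vehicle-treated control cultures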; conditions: S. cerevisiae rad50 mutant strain, stronger effect = higher value
In short: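 Exposing the rad50EPP+ strain to each compound, growth was compared with vehicle-only cultures to give inhibition.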

[4] = NCI Yeast Anticancer Drug Screen. Data for the mgt1 strain (AID 153); conditions: S. cerevisiae mgt1 mutant growth inhibition, stronger effect = higher value
In short: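 Genetically defined yeast (mgt1) treated with compound; inhibition of growth expressed against vehicle-treated controls.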

[5] = NCI Yeast Anticancer Drug Screen. Data for the rad50 strain (AID 155);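 also: 0% = growth of vehicle-only cultures of the same strain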; conditions: S. cerevisiae rad50 strain growth inhibition, stronger effect = higher value
In short: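 A DNA repair-deficient yeast mutant serves as the test organism; compound-induced growth inhibition is calculated against vehicle-treated cells.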

[6] = NCI Yeast Anticancer Drug Screen. Data for the mec2-1 strain (AID 157); conditions: S. cerevisiae mec2-1 strain, stronger effect = higher value
In short: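 Readout is yeast growth inhibition, normalised to vehicle-treated controls, in the mec2-1 strain exposed to compound.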

[7] = NCI Yeast Anticancer Drug Screen. Data for the rad14 strain (AID 159);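 also: 0% = growth of vehicle-treated control cultures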; conditions: S. cerevisiae rad14 strain growth inhibition, stronger effect = higher value
In short: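 Vehicle-treated cultures served as the baseline for growth inhibition of a DNA repair-mutant yeast strain exposed to each compound.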

[8] = NCI Yeast Anticancer Drug Screen. Data for the sgs1 mgt1 strain (AID 161);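 also: 0% = growth of cultures given vehicle only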; conditions: S. cerevisiae sgs1 mgt1 strain, stronger effect = higher value
In short: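 Compounds are added to genetically altered yeast, and growth is compared with cultures given vehicle alone to give percent inhibition.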

[9] = NCI Yeast Anticancer Drug Screen. Data for the CLN2oe strain (AID 163);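 also: 0% = growth of vehicle-only control cultures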; conditions: S. cerevisiae CLN2oe strain, stronger effect = higher value
In short: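 Values reflect how much compound exposure reduced yeast growth, referenced to vehicle-exposed cells. Assay organism is a strain with a defined genetic change affecting cell-cycle control.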

[10] = NCI Yeast Anticancer Drug Screen. Data for the cln2 rad14 strain (AID 165);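 also: 0% = growth equal to vehicle treated cultures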; conditions: S. cerevisiae cln2 rad14 strain, stronger effect = higher value
In short: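 Relative to vehicle controls, growth inhibition of compound-treated cln2 rad14 yeast was recorded.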

[11] = NCI Yeast Anticancer Drug Screen. Data for the bub3 strain (AID 167); conditions: S. cerevisiae bub3 mutant strain, stronger effect = higher value
In short: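 Inhibition values come from growth of compound-treated mutant yeast normalised to vehicle-treated controls.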

[12] = NCI Yeast Anticancer Drug Screen. Data for the wt2 strain (AID 169);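 also: 0% = growth of vehicle-treated yeast cultures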; conditions: S. cerevisiae wt2 strain growth inhibition, stronger effect = higher value
In short: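 Values express reduction in yeast growth under compound treatment, referenced to vehicle-treated cells.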

[13] = NCI Yeast Anticancer Drug Screen. Data for the mlh1 strain (AID 171);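 also: 0% = growth of vehicle-treated control cultures of the same strain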; conditions: S. cerevisiae mlh1 strain growth inhibition, stronger effect = higher value
In short: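 Steps: expose the defined-mutant yeast strain to compound; expose a parallel culture to vehicle; measure growth; express compound effect as inhibition relative to the vehicle culture.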

[14] = NCI Yeast Anticancer Drug Screen. Data for the sgs1 strain (AID 173);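 also: 0% = growth of vehicle-only control cultures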; conditions: S. cerevisiae sgs1 mutant, stronger effect = higher value
In short: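 Treat defined-mutant yeast with compound; measure growth; calculate inhibition relative to vehicle-treated cells.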

[15] = NCI Yeast Anticancer Drug Screen. Data for the mlh1 rad18 strain (AID 175); conditions: S. cerevisiae mlh1 rad18 strain growth inhibition, stronger effect = higher value
In short: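 Test agents were incubated with a yeast strain of defined genotype (DNA damage repair defect). Inhibition of growth was derived by comparison with vehicle-exposed cultures.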

[16] = NCI Yeast Anticancer Drug Screen. Data for the rad18 strain (AID 177); conditions: S. cerevisiae rad18 mutant growth inhibition, stronger effect = higher value
In short: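 A genetically defined yeast mutant impaired in DNA damage repair was treated with test compounds, then its growth was measured against cultures receiving vehicle alone.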

[17] = at 5.0 µM (retest, dose inferred, filed as 0.5)
[18] = at 50.0 µM (retest, dose inferred, filed as 5.0)

Measured: growth inhibition

O=C(O)c1c2ccc(Cl)cc2nc2[nH]c(=O)[nH]c(=O)c12
inactive: [1]; at 1.2 µM -38% | [1]; at 3.7 µM -34% | [1]; at 11.0 µM -25% | [1]; at 33.0 µM -30% | [1]; at 100.0 µM -13% | [2]; at 1.2 µM -37% | [2]; at 3.7 µM -35% | [2]; at 11.0 µM -44% | [2]; at 33.0 µM -38% | [2]; at 100.0 µM -18% | [3]; at 1.2 µM -13% | [3]; at 3.7 µM -46% | [3]; at 11.0 µM -10% | [3]; at 33.0 µM 28% | [3]; at 100.0 µM 50% | [4]; at 1.2 µM -37% | [4]; at 3.7 µM -31% | [4]; at 11.0 µM -35% | [4]; at 33.0 µM -5% | [4]; at 100.0 µM 17% | [5]; at 1.2 µM -56% | [5]; at 3.7 µM -28% | [5]; [17] 47% | [5]; at 11.0 µM -32% | [5]; at 33.0 µM -23% | [5]; [18] 45% | [5]; at 50.0 µM 29.4% | [5]; at 100.0 µM 36% | [6]; at 1.2 µM -63% | [6]; at 3.7 µM -50% | [6]; [17] 47% | [6]; at 11.0 µM -37% | [6]; at 33.0 µM -43% | [6]; [18] 52% | [6]; at 50.0 µM 36.9% | [6]; at 100.0 µM -30% | [7]; at 1.2 µM -14% | [7]; at 3.7 µM -16% | [7]; at 11.0 µM -21% | [7]; at 33.0 µM -22% | [7]; at 100.0 µM 3% | [8]; [17] 13% | [8]; [18] 26% | [8]; at 50.0 µM 27.6% | [9]; at 1.2 µM -45% | [9]; at 3.7 µM -33% | [9]; at 11.0 µM -24% | [9]; at 33.0 µM -13% | [9]; at 100.0 µM -1% | [10]; [17] 64% | [10]; [18] 12% | [10]; at 50.0 µM 9.2% | [11]; at 1.2 µM -57% | [11]; at 3.7 µM -40% | [11]; [17] 36% | [11]; at 11.0 µM -29% | [11]; at 33.0 µM -5% | [11]; at 100.0 µM 50% | [12]; at 1.2 µM -30% | [12]; at 3.7 µM -33% | [12]; at 11.0 µM -25% | [12]; at 33.0 µM -23% | [12]; at 100.0 µM 4% | [13]; at 1.2 µM -29% | [13]; at 3.7 µM -24% | [13]; at 11.0 µM -29% | [13]; at 33.0 µM -11% | [13]; at 100.0 µM 30% | [14]; at 1.2 µM -39% | [14]; at 3.7 µM -31% | [14]; at 11.0 µM -26% | [14]; at 33.0 µM -10% | [14]; at 100.0 µM 1% | [15]; [17] 45% | [15]; [18] 54% | [15]; at 50.0 µM 31.7% | [16]; at 1.2 µM -21% | [16]; at 3.7 µM -17% | [16]; at 11.0 µM -9% | [16]; at 33.0 µM -1% | [16]; at 100.0 µM 7%
active: [11]; [18] 82% | [11]; at 50.0 µM 79.5%
